Results published in PubChem BioAssay (Tox21).
Results filed as inconclusive are left out. The source made the active and inactive calls. Calls come from the whole dose curve; as a rule, active = well fitted curve in the direction sought with a large enough effect in the signal ratio in the repeat runs (not every such curve was filed as active); inconclusive = weak or mixed curves, or a change in a side signal; inactive = no such curve, though single readings can be large or run the other way; the % refers to the signal ratio.

assay: qHTS assay to identify small molecule agonists of the NFkB signaling pathway (AID 1159509); details: NFkB-bla ME-180 cells, beta-lactamase FRET ratio, 5 h; series mostly up to 61 µM
Outline: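 Readout: FRET fluorescence, 405 nm excitation, 460/530 nm emission; beta-lactamase expression disrupts FRET. Cells: ME-180 stably carrying NF-kB-driven bla reporter. Compound exposure 5 hr, 37 C, 5% CO2.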

Row | Compound | outcome
1 | CC(C)C#N | inactive
2 | CC1OC(C)OC(C)O1 (stereo not given) | inactive
3 | Cc1cccc([N+](=O)[O-])c1 | inactive
4 | Cc1ccc([N+](=O)[O-])cc1C | inactive
5 | CCC[N+](=O)[O-] | inactive
6 | COP(N)(=O)SC (stereo not given) | inactive
7 | O=c1[nH]c(=O)[nH]c(=O)[nH]1 | inactive
8 | O=NN1CCCCCCC1 | inactive
9 | CCCCCCCCCl | inactive
10 | C#CC(C)(C)NC(=O)c1cc(Cl)cc(Cl)c1 | inactive
11 | O=C(O)c1ccccn1 | inactive
12 | C1CN2CCN1CC2 | inactive
13 | OC(O)C(Cl)(Cl)Cl | inactive
14 | O=S(=O)(c1ccc(Cl)cc1)c1cc(Cl)c(Cl)cc1Cl | inactive
15 | CNC(=O)Oc1ccccc1OC(C)C | inactive
16 | C#CCN(C)[C@H](C)Cc1ccccc1 | inactive
17 | CCNc1nc(NC(C)(C)C)nc(SC)n1 | inactive
18 | OCCN(CCO)CCO | inactive
19 | BrCCBr | inactive
20 | O=S(=O)(c1ccc(O)cc1)c1ccc(O)cc1 | inactive
21 | Nc1ccc(Oc2ccc(N)cc2)cc1 | inactive
22 | CC(C)(Cl)Cl | inactive
23 | CN(C)[C@@H]1C(=O)C(C(N)=O)=C(O)[C@@]2(O)C(=O)C3=C(O)c4c(O)cccc4[C@@](C)(O)[C@H]3C[C@@H]12 | inactive
24 | Nc1ccccc1C(=O)O | inactive
25 | C=CCO | inactive
26 | c1ccc2c(c1)oc1ccccc12 | inactive
27 | CC(C)=C[C@@H]1[C@@H](C(=O)OCc2coc(Cc3ccccc3)c2)C1(C)C | inactive
28 | [O-][Cl+2]([O-])O | inactive
29 | Nc1ccc(Cc2ccc(N)cc2)cc1 | inactive
30 | CCCCOC(=O)c1ccccc1C(=O)OCCCC | inactive
